Experimental data published in PubChem BioAssay (EPA / NIEHS).
Calls of active or inactive are those of the source. Rule for the calls: active = hit-call score of the fitted dose curve at least 0.9, where 1 is the maximum; inactive = score below 0.9.

System: TTR (gene 7276)
Assay: CCTE_GLTED_hTTR_0.125uM: CCTE's human Transthyretin (hTTR) Inhibition Assay, with 0.125uM TTR, Great Lakes Toxicology and Ecology Division (GLTED) Lab (AID 2284431);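 note: hits lower the fluorescence signal relative to DMSO baseline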
How it was run: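 Probe-displacement format: chemicals competing for the T4 site release ANSA from 0.125uM TTR during a 2 h incubation, measured by fluorescence at 380 excitation and 475 emission.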

Row | SMILES | AC50
1 | CCNS(=O)(=O)C(F)(F)C(F)(F)C(F)(F)C(F)(F)C(F)(F)C(F)(F)C(F)(F)C(F)(F)F | 1.05 µM (active)
2 | CS(=O)(=O)NC(=O)c1cc(Oc2ccc(C(F)(F)F)cc2Cl)ccc1[N+](=O)[O-] | 6.19 µM (active)
3 | Cc1cc(N=Nc2ccccc2C)ccc1N | 0.0179 µM (active)
4 | c1ccc(N=Nc2ccccc2)cc1 | 28 µM (active)
5 | [Cl-].[Cl-].[Hg+2] | 6.05 µM (active)
6 | c1ccc(NNc2ccccc2)cc1 | 33.3 µM (active)
7 | Brc1ccc(Oc2ccccc2)cc1 | 50 µM (active)
8 | Nc1ccc(N=Nc2ccccc2)cc1 | 0.593 µM (active)
9 | Nc1ccc(Oc2ccc(N)cc2)cc1 | 17.7 µM (active)
10 | CCC(C)c1ccc(O)cc1 (stereo unspecified) | 4.66 µM (active)
11 | Nc1cc(Cl)cc(C(=O)O)c1Cl | 8.24 µM (active)
